This is one part of a sample in which hits are shown more often than they occur.
TbPYK inhibitor: qHTS of Trypanosoma Brucei Inhibitors; Potency, µM (titrated, usually from 76.8 µM), inactives show at the top dose activity, negative = inhibition, most hits filed as inhibitors; 0.12% of 410,000 active; TbPYK enzyme, Kinase-Glo Plus ATP luminescence, 45 min; pyruvate kinase (Trypanosoma brucei), Q57TT1; also: potency is read from the fitted curve at half-maximal effect; % is scaled to controls: 0 for no effect and ±100 for the full control effect; nearly all actives have a fitted effect of over 50% in size
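Quantitative HTS: titrated library compounds versus trypanosomal pyruvate kinase in TEA buffer (pH 7.2) containing KCl, MgCl2, BSA and Tween-20. Reactions were initiated with ADP, 130 uM final. Kinase-Glo Plus luminescence was read after 45 min at RT.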
Sm TGR inh: qHTS Assay for the Inhibitors of Schistosoma Mansoni Peroxiredoxins; Schistosoma mansoni thioredoxin glutathione reductase (TGR), Q962Y6; purified TGR, DTNB reduction, TNB absorbance 405 nm; Potency, µM (titrated, usually from 114 µM), for inactives: at the highest dose activity change, negative = inhibition, usual class: inhibitors; 3% of 360,000 active; AID 485364, 2010; also: potency is read from the fitted curve at half-maximal effect; % is scaled to controls: 0 for no effect and ±100 for the full control effect; nearly all actives have a fitted effect of over 60% in size
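TGR 20 nM + NADPH 100 uM (dispensed conc.), cpd preinc 15 min RT; start with NADPH (500 uM addition) then DTNB (15 mM addition). Kinetic TNB absorbance, 405 nm filter. Four-parameter Hill fit across titration.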
FBPA Giardia inh: qHTS Assay for Inhibitors of Fructose-1,6-bisphosphate Aldolase from Giardia Lamblia. A8B2U2. purified Giardia FBPA. Potency, µM (series often up to 59.6 µM), for inactives: at the top dose activity, negative = inhibition, actives largely listed as inhibitors. 0.71% of 290,000 active. AID 2451, 2010; also: potency is read from the fitted curve at half-maximal effect; % is scaled to controls: 0 for no effect and ±100 for the full control effect; nearly all actives have a fitted effect of over 55% in size
Target sequence (A8B2U2 whole entry, looked up): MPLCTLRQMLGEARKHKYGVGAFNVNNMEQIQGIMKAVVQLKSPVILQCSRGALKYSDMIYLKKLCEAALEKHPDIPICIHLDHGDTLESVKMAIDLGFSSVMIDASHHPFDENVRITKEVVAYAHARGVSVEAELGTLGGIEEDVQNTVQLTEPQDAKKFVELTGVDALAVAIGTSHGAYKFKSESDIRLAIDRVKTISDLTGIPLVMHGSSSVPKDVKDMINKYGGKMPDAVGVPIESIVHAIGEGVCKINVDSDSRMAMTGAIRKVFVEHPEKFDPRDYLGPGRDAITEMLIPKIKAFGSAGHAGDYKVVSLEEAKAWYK
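Giardia FBPA (40 nM reagent) was preincubated 10 min at RT with compound (up to 57.5 uM final), then substrate plus GAPDH/TPI/NAD/arsenate coupling system with diaphorase/resazurin was added; resorufin fluorescence (525/598 nm) was read after 20 min.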
CHX counter: Cycloheximide Counterscreen for Small Molecule Inhibitors of Shiga Toxin; 12% of 300,000 active; AID 2314, 2010; cell reporter, cycloheximide protein synthesis inhibition counterscreen; max response, %; in the data active = max response mostly above about 13%, no sharp cut-off; inactive = mostly below about 14%; also: read at 38.3 µM for the half of the compounds with a filed dose; 0% is about no effect
LmPK inh: qHTS Assay for Inhibitors of Leishmania Mexicana Pyruvate Kinase (LmPK); purified LmPK, Kinase-Glo ATP luminescence, 1 h; Potency, µM (series often up to 57.5 µM), for inactives: at the top dose activity change, negative = inhibition, most hits filed as inhibitors; 0.37% of 290,000 active; AID 1721, 2009; also: potency is read from the fitted curve at half-maximal effect; % is scaled to controls: 0 for no effect and ±100 for the full control effect
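qHTS format; LmPK 0.1 nM; substrates PEP 0.5 mM and ADP 0.1 mM. One-hour room-temperature incubation, then coupled luciferase luminescence; 0.5 nM enzyme wells mark activation.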
Shiga toxin inh: A qHTS for Small Molecule Inhibitors of Shiga Toxin | Vero cells, Shiga toxin protein synthesis inhibition reporter | inhibition, % at 38.7 µM | 9.2% of 290,000 active; in the data active = inhibition mostly above about 28%, no sharp cut-off; inactive = mostly below about 43%; also: 0% is about no effect
* marks the source's active call; other numbers are inactive results; ? = inconclusive; nt = no result given; + = active, no number; [ ] = another dose, or the depositor's remark. Unless noted, calls follow the shape of the dose curve; as a rule, active = well fitted curve in the direction sought with a large enough effect; inconclusive = small, poorly fitted or top-dose-only effect, or another doubt; inactive = no such curve, though single readings can be large; an effect the other way counts as inactive or inconclusive.

SMILES	TbPYK inhibitor	Sm TGR inh	FBPA Giardia inh	CHX counter	LmPK inh	Shiga toxin inh
O=C(CSC1=NS(=O)(=O)c2ccccc2N1)NCCc1ccccc1	-1%	4%	nt	nt	nt	nt
O=C(CSc1nnc(-c2ccccc2O)o1)Oc1ccc(OCc2ccccc2)cc1	-1%	?	-8%	31*	-2%	101*
O=C(NNc1ccccc1[N+](=O)[O-])Nc1ccccc1	1%	-13%	-18%	15	-8%	-5
CCOC(=O)N1CCN(C(=O)c2ccc(C#CC3(O)CCCCC3)cc2)CC1	-9%	-4%	2%	31*	-11%	41*
CCCCOc1ccc(C(=O)N2CCCCCC2)cc1	-3%	-2%	5%	28*	-12%	+
COc1cccc2cc(/C(=N/O)c3ccccc3)oc12	3%	3%	-7%	26*	0%	33
O=C(NCc1ccco1)c1ccc(CS(=O)c2ccccc2Cl)o1 (configuration not stated)	-14%	nt	nt	nt	nt	nt
NCCCCCCCCCCNCCCN	nt	nt	-15%	-9	nt	-10
COc1ccc(-n2c(SCC(=O)N3CCOCC3)nc3ccccc3c2=O)cc1	3%	40%	nt	-4	-6%	-10
O=C(Cc1c(Cl)cccc1Cl)NC1=NCCS1	nt	5%	-13%	5	1%	-4
O=C(O)/C=C\C(=O)Nc1ccccc1N1CCN(c2ccccc2)CC1	-1%	11µM*	8%	-1	-1%	-4
CCCOc1cccc(-c2nc3ccccc3c(=O)o2)c1	-2%	20%	-2%	51*	1%	79*
CCOc1ncccc1C(=O)Nc1nc(SC)ns1	1%	12%	0%	28*	-1%	66*
COc1cccc(/C=N/Nc2snc(SC)c2C#N)c1	?	-5%	-1%	27*	-6%	67*
COc1ccc2[nH]c(-c3ccc(C)cc3)cc(=O)c2c1	-15%	-16%	2%	32*	-30%	47
COc1ccc(S(=O)(=O)N2CCCOC2CNC(=O)C(=O)NCc2ccncc2)cc1 (configuration not stated)	1%	-9%	nt	-4	-8%	-26
c1ccc(CCc2nc3ccccc3[nH]2)cc1	-15%	6%	-8%	41*	-24%	78*
O=C(COC(=O)C1(c2ccccc2F)CCCC1)N1CCNC1=O	-6%	-2%	nt	nt	nt	nt
O=C(Cc1csc(-c2ccccc2)n1)NCc1cccs1	-1%	1%	0%	24*	2%	37*
NC(=O)OC[C@H](O)COc1ccc(Cl)cc1	0%[33.2 µM]	nt	2%[21.7 µM]	nt	nt	nt
O=C(Nc1ccccc1)c1ccc(-c2ccccc2C(F)(F)F)o1	-18%	?	-12%	46*	-5%	73*
COc1cccc(N2C(=O)C(CC(=O)Nc3cccc(F)c3)N(C3CCCC3)C2=O)c1 (configuration not stated)	-1%	-9%	nt	nt	nt	nt
Cc1cc(SCC(=O)NC(=O)NCc2ccco2)nc2c(C)cccc12	-11%	?	5%	-1	10%	4
CCN(Cc1ccccc1)S(=O)(=O)c1ccc(C(=O)N(CCCN(C)C)c2nc3cc4c(cc3s2)OCCO4)cc1	-3%	7%	nt	nt	nt	nt
CC(C)Oc1cccc(C(=O)C2CCCN(C(=O)c3ccoc3)C2)c1 (configuration not stated)	-5%	-12%	4%	16*	4%	26*
SMILES	TbPYK inhibitor	Sm TGR inh	FBPA Giardia inh	CHX counter	LmPK inh	Shiga toxin inh
COc1ccc(/C=N/NC(=S)Nc2ccccc2)cc1COc1cccc(C)c1C	-8%	-22%	1%	8	13%	31*
O=C(COC(=O)c1ccc(O)cc1)Nc1ccc(Cl)cc1	-3%	0%	-6%	31*	3%	52
CSc1nsc(SCC(=O)Nc2ccccc2C(N)=O)n1	2%	1%	-1%	11*	2%	38*
COc1ccc(C2CC(c3c(O)n(C4CCCCC4)c(=O)[nH]c3=O)=Nc3ccccc3S2)cc1 (configuration not stated)	-3%	-4%	nt	nt	nt	nt
CO/N=C1\C[C@]2(C[C@@H]3C[C@H](C/C=C(/C)C[C@@H](C)/C=C\C=C4\CO[C@@H]5[C@@H](O)C(C)=C[C@@H](C(=O)O3)[C@]45O)O2)O[C@@H](/C(C)=C/C(C)C)[C@H]1C	-13%	nt	nt	nt	nt	nt
CC(C)Oc1ccc(CNC(=O)Cc2ccc(NC(=O)N3CCSc4ncccc43)cc2)cc1	-1%[15.4 µM]	0%	nt	nt	nt	nt
Cc1c(NC(=O)c2ccc3nsnc3c2)cccc1[N+](=O)[O-]	3%	-7%	-3%	2	1%	45
CCN1/C(=C/c2ccc3cc(C)cc(C)c3[n+]2CC)Sc2cc(C)ccc21	-16%	-18%	-1%	3	-10%	-16
C(=N\Nc1nc2ccccc2[nH]1)/C1CCCCC1	-2%	-4%	4%	61*	-12%	114*
CCCC(=O)Nc1c(-c2cccc(C)c2)c(=O)c2ccccc2n1C	-6%	1%	-3%	-6	3%	-5
O=c1/c(=C\c2cccn2-c2ccccc2)sc2nc3ccccc3n12	-6%	-8%	5%	21	3%	28*
CCCS(=O)(=O)c1nc(S(=O)(=O)c2ccc(C)cc2)c(NCc2ccco2)s1	-5%	18µM*	0%	1	6%	7
CCCCN(C)S(=O)(=O)c1cc2c(cc1Br)CCN2C(=O)C1CC1	-12%	nt	nt	nt	nt	nt
O=C1C=C(c2ccc3ccccc3c2)C[C@@H](c2ccc(F)cc2)C1	-3%	-11%	nt	nt	nt	nt
N#C/C(=C/c1ccc(C(=O)O)cc1)C(=O)Nc1ccccc1	-16%	-4%	0%	7	-1%	-15
Cc1ccc(NC(=O)Cn2c(=O)ccc3cc(S(=O)(=O)N4CCC(C)CC4)ccc32)cc1C	3%	-1%	nt	nt	nt	nt
CO[C@H]1COC(=O)[C@@H](C)COC(=O)[C@@H](OCc2ccccc2)/C=C\[C@@H]1C	nt	nt	1%[12.9 µM]	nt	nt	nt
O=C1CCCC=C1[C@H](O)c1ccc([N+](=O)[O-])cc1	nt	nt	-1%[12.9 µM]	nt	nt	nt
CCc1ccc(NC(=O)CC2C(=O)N(c3cccc(OC)c3)C(=O)N2Cc2ccco2)cc1 (configuration not stated)	2%	40µM*	nt	nt	nt	nt
CCCCNc1n[n+](C)c(-c2cccc(C)c2)s1	nt	-10%	-7%	1	1%	21
CCN1CCN(c2ncnc3c2cnn3-c2ccc(F)cc2)CC1	-12%	2%	nt	nt	nt	nt
CCN(CC)c1ccc(/C=C2/C(=O)c3ccc(C(=O)O)cc3C2=O)cc1	?	-14%	-3%	77*	?	68*
O=C(O)CC1(CC(=O)Nc2nccs2)CCCCC1	-1%	nt	nt	nt	nt	nt

High-throughput results: PubChem BioAssay, National Center for Advancing Translational Sciences (NCATS)
